In PubChem BioAssay:
Several values for one entry are separate records, joined by “and”; a condition that tells them apart may be missing. Equal values may be shown once. Results filed as inconclusive are left out. For some assays here: Entries with a potency or affinity are not part of this list. Activity calls are given as the source filed them. Unless noted, no cut-off is given here; in the data, nearly all actives have AC50 up to about 26 µM.

What was measured:
[1] = circadian clock period modulators, cell-based, LOPAC library, luminescence reporter (AID 2774; call rule not given here;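 note: values are relative to mean of DMSO wells on each plate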); conditions: circadian reporter cells, at 7 µM, actives lie on both sides
[2] = liver-stage malaria parasite growth inhibition, primary screen, cell-based, HepG2, luciferase luminescence, HepG2 viability (AID 624349; in the data active = parasite load remaining mostly below about 12%, no sharp cut-off; inactive = mostly above about 10%;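 note: 100% = mean of DMSO negative control wells on the same plate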); conditions: P. berghei liver stage in HepG2, luciferase luminescence, concentration not given here; parasite load remaining: stronger effect = lower value; viability: measured here: HepG2 viability without parasites
[3] = test system: Hepatitis C virus NS3 helicase; experiment: HCV NS3 helicase inhibitors, primary screen, biochemical, fluorescence polarization, LOPAC1280 library (AID 687035; in the data active = inhibition above about 37%); conditions: Purified HCV NS3 helicase, Cy5-dT15 ssDNA binding fluorescence polarization; stronger effect = higher value; concentration not given here
[4] = Cy5 fluorescence quenching or enhancement artefacts, artefact control for HCV NS3 helicase inhibitor project, biochemical, LOPAC1280 (AID 687037; call rule not given here); conditions: Cy5-DNA-NS3h complex fluorescence interference counterscreen
[5] = differential killing of epithelial or mesenchymal cells, primary screen, imaging, PC-3E GFP, TEM4-18 mCherry, co-culture (AID 1345086;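 active = compounds killing one labelled cell type while sparing the other, by normalised counts and ratio limits, not self-fluorescent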;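 for all read-outs here: cells exposed to compound for 72 h before imaging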;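 for red/green cell ratio (normalised): normalised mesenchymal count divided by normalised epithelial count so high means epithelial killing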); conditions: imaging cell counts, at 1 µM; for red/green cell ratio (normalised): actives lie on both sides, counts scaled to control wells, 1 = unselective
[6] = growth inhibition of DIPG glioma cells, dose response, cell-based, SU-DIPG-XIII, MIPE4.0, CellTiter-Glo, qHTS (AID 1347061; cut-off not given, nearly all actives have AC50 up to about 37 µM;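 note: cells exposed to compound for 48 hours before readout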); conditions: SU-DIPG-XIII viability, CellTiter-Glo ATP luminescence
[7] = growth inhibition of DIPG glioma cells, dose response, cell-based, JHH-DIPG-1, MIPE4.0, CellTiter-Glo, qHTS (AID 1347062; cut-off not given, nearly all actives have AC50 up to about 27 µM); conditions: JHH-DIPG-1 viability, CellTiter-Glo ATP luminescence
[8] = growth inhibition of DIPG glioma cells, dose response, cell-based, SU-DIPG-IV, MIPE4.0, CellTiter-Glo, qHTS (AID 1347063; cut-off not given, nearly all actives have AC50 up to about 30 µM;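 note: compound exposure lasted 48 hours before the viability readout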); conditions: SU-DIPG-IV viability, CellTiter-Glo ATP luminescence
[9] = SU-DIPG-VI glioma cell viability, MIPE4.0 library, CellTiter-Glo luminescence, qHTS (AID 1347066; cut-off not given, nearly all actives have AC50 up to about 30 µM;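 note: cells exposed to compound for 48 hours before readout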); conditions: CellTiter-Glo ATP luminescence
[10] = sensitizers of A549 cells to miR-34 induction, primary screen, imaging, A549 dox-inducible miR-34, nuclei and caspase counts (AID 1347080;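 active = compounds whose cell count with miR-34 switched on is under 0.7 times the count with it off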); conditions: A549 miR-34 inducible, Hoechst nuclei count, 48 h
[11] = phospholipid biosynthesis inhibitors in animal cells, primary screen, cell-based, LOPAC library, screen 4 (AID 1347384; call rule not given here); conditions: phospholipid biosynthesis inhibition screen, at 10 µM
[12] = viability rescue of complex I mutant cybrids, primary screen, cell-based, galactose medium, ATP luminescence (AID 1645843;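 active = z-score of at least 1.8 in each of two replicates, scored against plate mean and spread of sample wells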;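 note: positive z means more ATP and so rescue of galactose-driven cybrid death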); conditions: complex I mutant cybrid cells, 72 h, stronger effect = higher value
[13] = target: ATP-dependent translocase ABCB1 (Homo sapiens) (UniProt P08183); experiment: MDR1 (ABCB1) efflux transporter inhibition, cell-based (AID 377; in the data active = fluorescence slope change above about 50%); conditions: MDR1-expressing cells, fluorescent substrate accumulation slope; stronger effect = higher value; concentration not given here
Sequence of ATP-dependent translocase ABCB1 (Homo sapiens) (P08183 whole entry, looked up): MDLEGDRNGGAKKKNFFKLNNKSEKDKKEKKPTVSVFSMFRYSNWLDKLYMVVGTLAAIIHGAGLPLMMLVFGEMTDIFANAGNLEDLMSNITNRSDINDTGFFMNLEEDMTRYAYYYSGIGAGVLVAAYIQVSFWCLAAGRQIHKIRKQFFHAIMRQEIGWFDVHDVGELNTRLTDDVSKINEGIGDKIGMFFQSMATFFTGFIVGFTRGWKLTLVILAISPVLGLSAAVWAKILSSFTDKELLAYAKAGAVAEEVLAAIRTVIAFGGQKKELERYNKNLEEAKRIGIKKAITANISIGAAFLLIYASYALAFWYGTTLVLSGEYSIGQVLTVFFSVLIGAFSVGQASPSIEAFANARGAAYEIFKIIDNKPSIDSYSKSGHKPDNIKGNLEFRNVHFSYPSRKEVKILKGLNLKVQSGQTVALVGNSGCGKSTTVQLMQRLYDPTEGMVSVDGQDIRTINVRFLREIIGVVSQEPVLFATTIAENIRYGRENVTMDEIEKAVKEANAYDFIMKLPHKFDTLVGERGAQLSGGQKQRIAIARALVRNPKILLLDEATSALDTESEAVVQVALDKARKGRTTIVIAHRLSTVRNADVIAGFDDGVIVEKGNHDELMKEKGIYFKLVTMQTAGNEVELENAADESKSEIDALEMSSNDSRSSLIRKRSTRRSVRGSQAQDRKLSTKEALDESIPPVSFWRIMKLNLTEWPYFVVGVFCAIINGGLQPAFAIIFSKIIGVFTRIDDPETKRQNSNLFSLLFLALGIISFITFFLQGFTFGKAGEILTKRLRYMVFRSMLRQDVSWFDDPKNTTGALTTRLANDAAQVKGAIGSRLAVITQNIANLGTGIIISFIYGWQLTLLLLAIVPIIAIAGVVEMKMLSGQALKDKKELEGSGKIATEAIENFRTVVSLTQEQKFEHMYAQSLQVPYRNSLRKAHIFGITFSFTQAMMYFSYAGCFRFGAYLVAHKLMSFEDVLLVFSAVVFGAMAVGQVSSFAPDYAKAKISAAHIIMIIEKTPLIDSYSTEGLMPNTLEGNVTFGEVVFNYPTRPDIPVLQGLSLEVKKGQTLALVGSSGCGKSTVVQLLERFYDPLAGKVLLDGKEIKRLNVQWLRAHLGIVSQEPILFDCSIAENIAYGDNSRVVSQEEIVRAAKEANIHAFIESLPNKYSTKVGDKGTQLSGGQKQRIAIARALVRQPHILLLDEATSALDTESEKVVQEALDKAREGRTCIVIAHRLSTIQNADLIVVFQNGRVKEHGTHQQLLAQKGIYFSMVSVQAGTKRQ

[14] = hESC survival regulators, cell-based (AID 493140; call rule not given here;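 note: cells exposed to compounds for four days before counting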); conditions: human embryonic stem cell survival screen; stronger effect = higher value
[15] = growth inhibition of DIPG glioma cells, dose response, cell-based, SU-DIPG-XVII, MIPE5.0, CellTiter-Glo, qHTS (AID 1347060); conditions: SU-DIPG-XVII viability, CellTiter-Glo ATP luminescence;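 for AC50: cells exposed to compound for 48 hours before viability readout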
[16] = growth inhibition of DIPG glioma cells, dose response, cell-based, SU-DIPG-XIII, MIPE5.0, CellTiter-Glo, qHTS (AID 1347064; cut-off not given, nearly all actives have AC50 up to about 23 µM); conditions: SU-DIPG-XIII viability, CellTiter-Glo ATP luminescence
[17] = viability loss in pontine glioma line – cell-based, SU-DIPG-XXV, MIPE5.0, CellTiter-Glo, qHTS, dose response (AID 1347065); conditions: CellTiter-Glo ATP luminescence;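 note: cells exposed to compound for 48 hours before ATP readout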
[18] = JHH-DIPG-1 glioma cell viability, MIPE5.0 library, CellTiter-Glo luminescence, qHTS (AID 1347067); conditions: JHH-DIPG-1 glioma viability, CellTiter-Glo ATP luminescence;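 note: cells exposed to compound for 48 hours before readout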
[19] = SU-DIPG-XXV glioma cell viability, MIPE5.0 library, qHTS (AID 1347068; cut-off not given, nearly all actives have IC50 up to about 30 µM)
[20] = survival rescue of mitochondrial mutant cells in low glucose, primary screen, MELAS cybrids, Rieske KO mouse fibroblasts, CellTiter-Glo (AID 1508586;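 active = mean z-score across replicates of 1.96 or higher in either the MELAS or the Rieske mutant cell line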;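 note: z relative to plate mean and SD of compound and empty wells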)
[21] = target: NAD(+) hydrolase SARM1 (Homo sapiens) (UniProt Q6SZW1); experiment: SARM1 TIR NADase inhibitors, cell lysate, NAD-Glo luminescence (AID 1508614;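 active = compound whose remaining NAD level is above about 45 nM, limit read from the data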;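 note: higher remaining NAD means stronger inhibition of SARM1 NADase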); conditions: SAM-TIR HEK293T lysate NADase, at 1 µM, stronger effect = higher value
Sequence of NAD(+) hydrolase SARM1 (Homo sapiens) (Q6SZW1 whole entry, looked up): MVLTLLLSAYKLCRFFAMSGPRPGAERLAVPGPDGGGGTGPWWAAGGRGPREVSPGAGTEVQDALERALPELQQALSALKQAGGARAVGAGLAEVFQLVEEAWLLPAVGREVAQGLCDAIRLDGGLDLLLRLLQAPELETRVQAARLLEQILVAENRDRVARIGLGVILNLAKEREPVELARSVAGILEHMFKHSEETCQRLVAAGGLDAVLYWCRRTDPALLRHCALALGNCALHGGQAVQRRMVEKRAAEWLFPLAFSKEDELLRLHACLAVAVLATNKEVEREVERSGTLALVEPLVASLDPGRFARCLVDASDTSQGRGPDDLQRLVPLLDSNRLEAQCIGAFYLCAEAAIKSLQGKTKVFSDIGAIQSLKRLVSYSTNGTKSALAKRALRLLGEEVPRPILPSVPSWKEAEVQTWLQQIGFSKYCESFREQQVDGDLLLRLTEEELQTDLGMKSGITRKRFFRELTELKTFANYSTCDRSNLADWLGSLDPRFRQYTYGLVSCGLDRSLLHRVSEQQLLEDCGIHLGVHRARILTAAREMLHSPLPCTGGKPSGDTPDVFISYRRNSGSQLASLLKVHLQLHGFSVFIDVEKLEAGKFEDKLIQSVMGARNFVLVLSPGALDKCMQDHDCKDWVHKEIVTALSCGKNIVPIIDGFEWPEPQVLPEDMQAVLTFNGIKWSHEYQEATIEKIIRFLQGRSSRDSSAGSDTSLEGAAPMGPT

[22] = polyglutamine-triggered caspase-3 activation inhibitors, cell-based (AID 1583); conditions: polyglutamine-induced caspase-3 activation, cell assay; stronger effect = higher value;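 tested at 10 µM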
[23] = suppressors of polyQ aggregation in yeast, 75Q-TubU reporter (AID 1593); conditions: Yeast 75Q polyglutamine aggregation reporter
[24] = rescue of polyQ-huntingtin neuronal dysfunction in worms, whole organism, C. elegans mechanosensory neurons, N-terminal huntingtin (AID 1599); conditions: touch response, stronger effect = higher value
[25] = inhibitors of mitochondrial cytochrome c release, biochemical, purified mitochondria (AID 1603); conditions: stronger effect = lower value;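 note: mouse liver mitochondria challenged with calcium chloride; signal normalized to the plate average as 100%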
[26] = inhibitors of polyQ protein aggregation (AID 1604); conditions: polyglutamine-induced protein aggregation inhibition assay; stronger effect = higher value; tested at 2.5 µM
[27] = enhancers of glutamate uptake in motor neurons, MN-1 cell line (AID 1612); conditions: MN-1 motor neuron cells, stronger effect = higher value;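 note: tested at 1 µM final; 0% = mean of DMSO vehicle wells on each plate; positive means more glutamate uptake than control and negative means less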
[28] = suppressors of polyglutamine aggregation in yeast, 75Q-TubH (AID 1616); conditions: S. cerevisiae 75Q-TubH polyglutamine aggregation suppression; stronger effect = higher value
[29] = antimalarial activity against Dd2 strain (AID 2302;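 active = growth inhibition above 50% at the single 2 µM test dose, taken to imply half-maximal potency below 2 µM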;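 note: 0% = DMSO untreated growth and 100% = chloroquine plus artemisinin killed control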); conditions: P. falciparum Dd2 in RBCs, LDH growth readout, 72 h; at 2 µM; stronger effect = higher value
[30] = HepG2 cytotoxicity, primary screen, cytotoxicity control for P. falciparum antimalarial project, cell-based, ATP luminescence (AID 2303;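 active = inhibition above 50%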;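 note: 0% = DMSO wells and 100% = digitonin-killed cells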); conditions: HepG2 viability, 24-48 h, at 10 µM, stronger effect = higher value
[31] = target: L-lactate dehydrogenase (Plasmodium falciparum (isolate CDC / Honduras)) (UniProt Q27743); experiment: PfLDH activity inhibition – cell lysate, 3D7 strain, counter-screen for P. falciparum growth inhibition project (AID 2304; call rule not given here;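 note: 0% = vehicle and 100% = reference inhibitor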); conditions: P. falciparum 3D7 crude extract, LDH APAD/NBT absorbance; at 2 µM; stronger effect = higher value
Sequence of L-lactate dehydrogenase (Plasmodium falciparum (isolate CDC / Honduras)) (Q27743 whole entry, looked up): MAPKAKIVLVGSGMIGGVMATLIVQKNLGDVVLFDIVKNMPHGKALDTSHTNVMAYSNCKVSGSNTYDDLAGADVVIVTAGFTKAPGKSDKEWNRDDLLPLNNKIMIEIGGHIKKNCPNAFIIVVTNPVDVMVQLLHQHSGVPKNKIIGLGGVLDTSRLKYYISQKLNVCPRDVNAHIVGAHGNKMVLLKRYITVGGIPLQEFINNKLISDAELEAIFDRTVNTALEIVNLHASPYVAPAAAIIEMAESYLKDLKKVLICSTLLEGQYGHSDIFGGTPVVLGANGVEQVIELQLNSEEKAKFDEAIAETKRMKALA

[32] = inhibition of 3D7 malaria parasite growth – strain 3D7 (AID 2306; call rule not given here;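 note: 0% = DMSO wells and 100% = chloroquine plus artemisinin control wells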); conditions: P. falciparum 3D7 erythrocytic growth, LDH absorbance, 72 h; at 2 µM; stronger effect = higher value
[33] = measured here: epithelial PC-3E GFP cell survival
[34] = measured here: mesenchymal TEM4-18 mCherry cell survival
[35] = stronger effect = lower value, cell number ratio, induced over uninduced
[36] = measured here: relative caspase fold change +Dox/-Dox
[37] = measured here: total cells with miR-34 induction, stronger effect = lower value
[38] = measured here: total cells without miR-34 induction
[39] = MELAS cybrid survival, CellTiter-Glo 48 h, stronger effect = higher value
[40] = Rieske KO mouse fibroblast survival, CellTiter-Glo 72 h

SMILES: CC1CC2C3CCC4=CC(=O)C=C[C@]4(C)[C@@]3(F)[C@@H](O)C[C@]2(C)[C@@]1(O)C(=O)CO (stereo not given in full)
- period change [1]: -0.45 h (inactive)
- parasite load remaining [2]: 123% (inactive)
- viability [2]: 71.5%
- inhibition [3]: -1% (inactive)
- fluorescence ratio (interference) [4]: 1 (inactive)
- red/green cell ratio (normalised) [5]: 1.04 (inactive)
- normalised cell number [5, 33]: 1.32
- normalised cell number [5, 34]: 1.37
- outcome [6]: inactive
- outcome [7]: inactive
- outcome [8]: inactive
- outcome [9]: inactive
- fold change [10, 35]: 0.94 (inactive)
- fold change [10, 36]: 1.79
- cell count [10, 37]: 7510
- cell count [10, 38]: 7990
- outcome [11]: inactive
- z-score [12]: 1.44 (inactive)

SMILES: CN[C@@H]1[C@H](O[C@H]2[C@H](O[C@@H]3[C@@H](O)[C@H](O)[C@@H](N=C(N)N)[C@H](O)[C@H]3N=C(N)N)O[C@@H](C)[C@]2(O)C=O)O[C@@H](CO)[C@H](O)[C@H]1O
- fluorescence slope change [13]: 2.1% (inactive)
- survival [14]: 20.6 (inactive)
- parasite load remaining [2]: 51.2% (inactive) and 45.6% (inactive) and 35.8% (inactive)
- viability [2]: 118% and 97.5% and 75%
- red/green cell ratio (normalised) [5]: 0.77 (inactive)
- normalised cell number [5, 33]: 1.28
- normalised cell number [5, 34]: 0.98
- outcome [15]: inactive
- outcome [16]: inactive
- outcome [17]: inactive
- outcome [18]: inactive
- outcome [19]: inactive
- fold change [10, 35]: 0.935 (inactive) and 0.903 (inactive)
- fold change [10, 36]: 0.998 and 1.43
- cell count [10, 37]: 7810 and 9380
- cell count [10, 38]: 8360 and 10400
- z-score [20, 39]: -0.628 (inactive) and -0.564 (inactive)
- z-score [20, 40]: -0.384 and -1.54
- z-score [12]: -0.095 (inactive)

SMILES: OC[C@@H](O)[C@@H](O)[C@H](O)[C@@H](O)CO
- parasite load remaining [2]: 34.8% (inactive)
- viability [2]: 97.5%
- red/green cell ratio (normalised) [5]: 1.05 (inactive)
- normalised cell number [5, 33]: 1.02
- normalised cell number [5, 34]: 1.06
- outcome [15]: inactive
- outcome [6]: inactive
- outcome [7]: inactive
- outcome [16]: inactive
- outcome [17]: inactive
- outcome [9]: inactive
- outcome [18]: inactive
- outcome [19]: inactive
- fold change [10, 35]: 0.939 (inactive)
- fold change [10, 36]: 3.07
- cell count [10, 37]: 11500
- cell count [10, 38]: 12200
- remaining NAD [21]: 10 nM (inactive)

SMILES: OC(c1cc(C(F)(F)F)nc2c(C(F)(F)F)cccc12)C1CCCCN1 (stereo not given)
- fluorescence slope change [13]: 96.4% (active)
- inhibition [22]: 50.1%
- score [23]: 1.42
- rescue above control [24]: 0
- cytochrome c release ratio [25]: 2.44
- inhibition of aggregation [26]: -19.6%
- glutamate uptake change [27]: -3.13%
- aggregation suppression score [28]: 1.65
- growth inhibition [29]: 99% (active)
- inhibition [30]: -3% (inactive)
- inhibition [31]: -6% (inactive)
- growth inhibition [32]: 96% (active)
- survival [14]: 3.83 (inactive)
- red/green cell ratio (normalised) [5]: 0.94 (inactive)
- normalised cell number [5, 33]: 1.16
- normalised cell number [5, 34]: 1.1
- AC50 [15]: 20.9 µM (active)
- AC50 [8]: 26.4 µM (active)
- AC50 [17]: 20.9 µM (active)
- fold change [10, 35]: 0.709 (inactive) and 0.928 (inactive)
- fold change [10, 36]: 1.51 and 4.5
- cell count [10, 37]: 3010 and 11200
- cell count [10, 38]: 4250 and 12100
- z-score [20, 39]: -2.19 (inactive)
- z-score [20, 40]: -3.08
